Test results from ChEMBL document CHEMBL2218924, “A broad activity screen in support of a chemogenomic map for kinase signalling research and drug discovery” (Biochem J, 2013).

Each molecule was assayed against T1, Testis-specific serine/threonine-protein kinase 2 (Homo sapiens) (UniProt Q96PF2). Conditions: at 1 µM.
T1 sequence (whole entry): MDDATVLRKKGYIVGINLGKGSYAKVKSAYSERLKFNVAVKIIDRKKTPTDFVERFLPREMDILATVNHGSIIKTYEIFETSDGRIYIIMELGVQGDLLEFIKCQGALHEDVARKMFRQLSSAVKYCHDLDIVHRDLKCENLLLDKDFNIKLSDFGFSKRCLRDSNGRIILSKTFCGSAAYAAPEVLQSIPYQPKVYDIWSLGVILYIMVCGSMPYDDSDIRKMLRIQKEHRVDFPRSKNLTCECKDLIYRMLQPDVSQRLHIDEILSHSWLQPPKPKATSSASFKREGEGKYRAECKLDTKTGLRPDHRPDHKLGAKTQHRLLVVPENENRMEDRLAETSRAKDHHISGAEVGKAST

| Compound | residual activity |
| --- | --- |
| c1ccc(-c2n[nH]cc2-c2ccnc3ccccc23)nc1 | 96% |
| CCCCc1c(-c2ccc(O)cc2)[nH]c2nccnc12 | 94% |
| O=C1Nc2cc(Br)ccc2/C1=C1/Nc2ccccc2/C1=N\O | 73% |
| CCN1/C(=C/C(C)=O)Sc2ccc(OC)cc21 | 77% |
| COc1cc2ncnc(Nc3ccc(Oc4ccccc4)cc3)c2cc1OC | 97% |
| Cc1cccc(-c2[nH]c(C(C)(C)C)nc2-c2ccc3c(c2)OCO3)n1 | 93% |
| c1ccc(-c2n[nH]c3c2oc2ccccc23)cc1 | 96% |
| N#C/C(=C(\N)Sc1ccc(N)cc1)c1ccccc1C(F)(F)F | 62% |
| NC(=O)Nc1sc(-c2ccc(F)cc2)cc1C(N)=O | 88% |
| O=C(NC(NC(=S)Nc1ccc(F)c([N+](=O)[O-])c1)C(Cl)(Cl)Cl)C(c1ccccc1)c1ccccc1 (stereo not given) | 102% |
| Cn1c2ccccc2c2c3c(c4c5ccccc5n(CCC#N)c4c21)CNC3=O | 64% |
| CCN(CC)C(=O)c1ccc(Nc2nc(OCC3CCCCC3)c3nc[nH]c3n2)cc1 | 62% |
| Fc1ccc(-c2nc3n(c2-c2ccncc2)CCS3)cc1 | 85% |
| N#CC(C#N)=C(N)/C(C#N)=C/c1ccc(O)cc1 | 85% |
| Cn1cc(/C=C2\C(=O)Nc3ccc(S(N)(=O)=O)cc32)c2ccccc21 | 72% |
| c1ccc(-c2cnc(Nc3ccc(OCCN4CCCC4)cc3)s2)cc1 | 100% |
| COc1ccc(OC)c2c(=S)c3ccccc3[nH]c12 | 106% |
| CSc1nc(-c2ccc(F)cc2)c(-c2ccnc(NC(C)c3ccccc3)c2)[nH]1 (stereo not given) | 98% |
| Cn1nc2c3c(cccc31)C(=O)c1ccccc1-2 | 79% |
| O=C(Nc1cccc(Nc2nccc(Nc3cccc(C(F)(F)F)c3)n2)c1)C1CC1 | 86% |

| Compound | residual activity |
| --- | --- |
| COc1ccc(CNc2nc(N(CCO)CCO)nc3c2ncn3C(C)C)cc1 | 98% |
| CCN(CC)CCNC(=O)c1c(C)[nH]c(/C=C2\C(=O)Nc3ccc(Cl)cc32)c1C | 62% |
| C[C@@H](N)[C@H]1CC[C@H](C(=O)Nc2ccncc2)CC1 | 102% |
| Nc1n[nH]c2nc3ccccc3nc12 | 95% |
| CCOc1cc2ncnc(Nc3cccc(Br)c3)c2cc1OCC | 82% |
| O=c1c2ccccc2[nH]c(=S)n1CCN1CCC(=C(c2ccc(F)cc2)c2ccc(F)cc2)CC1 | 96% |
| O=C(c1cc2cc(O)ccc2[nH]1)c1cc2cc(O)ccc2[nH]1 | 77% |
| O=C1c2ccccc2-[n+]2ccc3c([nH]c4ccccc43)c21 | 98% |
| CO[C@H]1[C@@H](OC)C[C@H](C)[C@@H](OC)C2=CC(=O)C=C(NC(=O)/C(C)=C/C=C/[C@H](OC)[C@@H](OC(N)=O)/C(C)=C/[C@@H]1C)C2=O | 97% |
| O=C1NC(=O)c2c1c1c3ccccc3[nH]c1n1cncc21 | 83% |
| O=C1NC(=O)c2c1c1c3ccccc3[nH]c1c1[nH]c3cc(Br)ccc3c21 | 102% |
| Cn1cnc2cc3c(Nc4cccc(Br)c4)ncnc3cc21 | 100% |
| CC(C)(C)n1nc(Cc2cccc3ccccc23)c2c(N)ncnc21 | 104% |
| CCCC(=O)Oc1ccc2[nH]c(C(=O)c3cc4ccccc4[nH]3)cc2c1 | 96% |
| COc1cccc(-c2cc(=O)c3ccccc3o2)c1N | 89% |
| Nc1ncnc2c1c(-c1ccc(Oc3ccccc3)cc1)cn2C1CCCC1 | 86% |
| Oc1cccc(-c2nc(N3CCOCC3)c3oc4ncccc4c3n2)c1 | 93% |
| O=C1NC(=O)c2cc(Nc3ccc(F)cc3)c(Nc3ccc(F)cc3)cc21 | 91% |
| CC(C)n1cnc2/c(=N/c3cccc(Cl)c3)nc(NCCO)[nH]c21 | 88% |
| O=C(O)/C=C/c1cc(Br)c(Br)c(Br)c1Br | 96% |
